Measurements published in the OligoGym collection.

target: ALDH1A3; experiment: pooled miR-30 sensor sort-seq; sequence = guide strand; conditions: shRNA
Note: reference of the scale not given here.

Row | Sequence | sensor-assay potency score (higher = more potent)
1 | TTCGATACTTTTGAACTTCAGT | -0.228
2 | TTCTGTTTTGACATCGAAGGGG | 0.0292
3 | TAGTCGGTGCTATTCGCTCTTT | -0.888
4 | TCTTTTTATCACTTCTTCGATA | -0.674
5 | ATTGTTGATAAATATCTTGGTG | -0.0591
6 | TCTGTTTTGACATCGAAGGGGT | 0.173
7 | TTTTGTCGAACTGCTTTTGATC | -0.787
8 | TATCTTGGTGAACTTGACCTCC | 0.362
9 | ATAAATATCTTGGTGAACTTGA | -0.0326
10 | TTCCACTTCACATATTTGCTCC | -0.153
11 | TTGGTTGAAGAACACTCCCTGA | -0.48
12 | TTTTTGTGAACACGGCTGCTGT | -0.433
13 | TAAGATTTTGTCGAACTGCTTT | 0.131
14 | TCATTGTTGATAAATATCTTGG | -0.45
15 | TTTTTTGTGAACACGGCTGCTG | 0.356
16 | TTTGTGAACACGGCTGCTGTGA | -0.151
17 | TTTCTTGGCATACTCCACGCTC | -0.65
18 | TAGCAGTTGATCCAGACCGTTC | -1.2
19 | TTTATCACTTCTTCGATACTTT | -0.132
20 | TTGTTGATAAATATCTTGGTGA | 0.169

target: ALDH9A1; experiment: as above; conditions: shRNA

Row | Sequence | sensor-assay potency score (higher = more potent)
21 | TCTCATGTAATATCCATCCTTT | -0.314
22 | TCTTTCTGCACAAATACTCTTG | -0.35
23 | TTATCCTAGTCTCTTTTCCTGT | -0.816
24 | TTGTTAATGAAGCACGTCCCAG | -1.05
25 | TAACACTTTAGCACCCTGCTCC | 0.132
26 | TAACATTCAGTTGTACTGCCTC | -0.0109
27 | TTCTCTTATACTGAACGCCAAA | -1.4
28 | TAATACTCCAGGCACTGCCAGG | -1.24
29 | TTAATTTGGGATCTTCAGGTAC | 0.221
30 | TAAAAAAATGTCAATGAGCTGA | -0.73
31 | TTAAAGGGTAGCTCCACTGGTG | -0.285
32 | TTAGTTAATACACAAGGTCTCA | -0.528
33 | TATAACCAAACGATCCACCTGG | 0.155
34 | TTGATGAGTGGACCCATCCTTG | -0.479
35 | TTCAGTTGTACTGCCTCTGTAA | -0.536
36 | TTCTTGATTAGTATCTACAAGG | -0.856
37 | TTTCTTGATTAGTATCTACAAG | -1.25
38 | TAATATTCGATTGTCACACGGC | 0.406
39 | TTTGCCACTTTGACAAACCCAA | -0.698
40 | TTCACATCATTCCACAGCGTGG | -1.5
